Compounds without any hit were thinned out: in the full panel of roughly 83,000, 20% have a hit.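 Interpretation: 100, growth as untreated; towards 0, rising growth inhibition; 0, no net growth; 0 to -100, cell death. Compounds scoring below 10 were considered active.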 Calls of active or inactive are those of the source.

The subject of this test is NCI-H322M lung. Description: NCI-60 one-dose screen, 48 h (100 = growth as untreated, 0 = no growth, -100 = all killed). As to conditions: 10 µM unless noted. Here is the method: Growth inhibition of the NCI-H322M human Non-Small Cell Lung tumor cell line is measured as a screen for anti-cancer activity. Cells are grown in 96 well plates and exposed to the test compound for 48 hours. Compounds are tested at a single concentration, which is 10^-5 M for most compounds. The reported endpoint is percent growth (GI% or GIPRCNT), where numbers from 0 - 100% represent growth inhibition, and numbers from -100% - 0 represent cell death. For example, a value of 40 represents 60% growth inhibition. A value of 0 means no net growth occurred over the course of the experiment. A value of -40 indicates 40% of cells at the beginning of the experiment died by the end of the experiment. A value of -100 means all cells are dead at the end of the experiment.
NCI-60 Human Tumor Cell Lines Screen was performed using the standard one-dose NCI protocol, which is described in more detail at https://dtp.cancer.gov/discovery_development/nci-60/default.htm.
Compounds with GIPRCNT values below 10 were considered active. Activity score was based on GIPRCNT using the following formula: […]
Score is 0 for GIPRCNT values of 100 or above, 50 for GIPRCNT values of 0, and 100 for GIPRCNT values of -100.
Regarding `Cc1nc2c3c(-c4ccccc4)c(-c4ccccc4)oc3ncn2n1`, the growth is 102% (inactive).

Regarding `Cc1cc2nc(NC(=O)CN3CCN(CCN4C(=O)c5cccc6cccc(c56)C4=O)CC3)sc2cc1C`, the growth was 85.2% (inactive).

Consider `Oc1ccccc1-c1nnc(CNc2ccc(Cl)cc2)o1`, for which the growth is 32% (inactive).

Regarding `Cc1ccc2c(C(C[N+](=O)[O-])c3ccco3)c(-c3ccccc3)[nH]c2c1` (stereo not given), the growth is 53.3% (inactive).

Turning to `COc1ccc2cc(-c3nn(-c4ccc(C(=O)O)cc4)cc3CO)ccc2c1`, the growth is 97% (inactive).

As for `CCCCCC(=O)Oc1ccc(/C(=C(\C)c2ccc(OC)cc2)c2ccc(OCCN3CCCCC3)cc2)cc1`, the growth is 78.2% (inactive).

For `CC(=O)O[C@H]1CC[C@]2(C)[C@H]3CC=C4[C@@H]5CC(C)(C)CC[C@]5(C(=O)NCCNCCN)CC[C@@]4(C)[C@]3(C)CC[C@H]2C1(C)C`, the growth was 67.3% (inactive).

For the compound `CCOc1cc2ncc(C#N)c(Nc3ccc(OCc4cccc(F)c4)c(Cl)c3)c2cc1NC(=O)CCCCC1CCSS1` (stereo not given), the growth is 90.8% (inactive).

`Cc1nn(-c2ccc(F)cc2)c2ncnc(Nc3ccc(NC(=O)Nc4ccc(Cl)c(C(F)(F)F)c4)cc3)c12`: the growth was 67.5% (inactive).

For `CNC(=O)c1cc(Oc2ccc(NC(=O)Nc3ccc(Cl)c(SC)c3)c(F)c2)ccn1`, the growth is 74.5% (inactive).

On to `COc1cc(C=Nc2oc(-c3ccccc3)c(-c3ccccc3)c2C#N)cc(CN2CCCCC2)c1O`, for which the growth is 99.6% (inactive).

Consider `C=C1c2nc3ccccc3n2C=C(c2ccc(Cl)cc2)N1Cc1ccc(OC)cc1`, for which the growth is 101% (inactive).

As to `CC1=C[C@H]2c3c(c(O)c(O)c4oc5ccccc5c(=O)c34)[C@H](c3cc(O)c(O)c4oc5ccccc5c(=O)c34)[C@H]2C(C)(C)C1`, the growth is 18.7% (inactive).

Turning to `CC[C@H]1OC(=O)[C@H](C)[C@@H](O[C@H]2C[C@@](C)(OC)[C@@H](O)[C@H](C)O2)[C@H](C)[C@@H](O[C@@H]2O[C@H](C)C[C@H](N(C)C)[C@H]2O)[C@](C)(O)C[C@H](C)CN(C)[C@H](C)[C@@H](O)[C@]1(C)O`, the growth was 104% (inactive).

Turning to `CCN1CCN(c2nc(NCCNc3ccnc4cc(Cl)ccc34)c3ccccc3n2)CC1`, the growth was 42.3% (inactive).

Turning to `Cn1ccnc1C(=O)/C=C/c1ccccc1`, the growth is 10.4% (inactive).

On to `O=C(N/N=C/c1c[nH]c2ccccc12)c1cc(-c2ccccc2)on1`, for which the growth was 82.9% (inactive).

Regarding `COc1ccc(N=Nc2nccs2)c(O)c1`, the growth was 88.4% (inactive).

On to `COc1ccc(-c2cc(C(=O)N=Nc3c(O)[nH]c4ccc(Br)cc34)no2)cc1`, for which the growth is 99% (inactive).

In the case of `CCCc1cc(=O)n2c(C(=O)Nc3cccc(C(=O)OCC)c3)c(C(=O)Nc3ccc(F)cc3)sc2n1`, the growth was 97.3% [30 µM] (inactive).

`O=C(Oc1cccnc1)c1ccsc1Nc1ccnc(C(F)(F)F)c1`: the growth was 104% (inactive).

Take `COc1cc(-c2nc3cc(Cl)c(Cl)cc3[nH]2)ccc1OCC(=O)N=Nc1c(O)[nH]c2ccccc12`: the growth was -40.7% (active).

In the case of `Nc1ccc(-c2cc3c(NCc4ccccc4)ncnc3s2)cc1`, the growth is 60.7% (inactive).

As for `Cc1ccc(OC(=O)c2ccc(Cl)cc2)cc1`, the growth was 98.2% (inactive).

On to `C(=N/Nc1ncc(-c2cc3cc(-c4ccccc4)ccc3o2)s1)/c1cccs1`, for which the growth was 33.8% (inactive).

Consider `CSc1ccc(-c2n[nH]nc2-c2cc3ccccc3s2)cc1`, for which the growth was 73.9% (inactive).

With `O=S(=O)(Nc1ccc(Br)c(Cl)c1)c1ccc(-c2cnc(C3CC3)o2)cc1`, the growth was 39.2% (inactive).

Consider `CC[C@@H]1O[C@H](O[C@@H](c2cnc[nH]2)[C@H](NC(=O)c2nc([C@H](CC(N)=O)NC[C@@H](N)C(N)=O)nc(N)c2C)C(=O)N[C@H](C)[C@H](O)[C@H](C)C(=O)N[C@@H](C(=O)NCCc2nc(-c3nc(C(=O)NCCCCN=C(N)N)cs3)cs2)[C@@H](C)O)[C@H](O[C@@H]2O[C@H](CO)[C@H](O)[C@H](OC(N)=O)[C@@H]2O)[C@H](C)[C@@H]1C`, for which the growth is 105% (inactive).

With `Cc1cc(N2CCN(c3ccnc4cc(Cl)ccc34)CC2)nc(NC2CCCCC2)n1`, the growth is 58.5% (inactive).

As to `COc1ccc(-n2nc(C)c3c(Nc4ccc(NC(=O)Nc5c(Cl)cccc5Cl)cc4)ncnc32)cc1`, the growth was 57.7% (inactive).

In the case of `NC(CSC(c1ccccc1)(c1ccccc1)c1ccc(Cl)cc1)C(=O)O` (stereo not given), the growth is 36.5% (inactive).

Take `O=C(Cn1cccc(Nc2ccccc2)c1=O)Nc1ccccc1`: the growth is 114% (inactive).

For `Nc1n[nH]c2ccc([C@@H]3Nc4ccc5cn[nH]c5c4[C@H]4C5CCC(C5)[C@@H]34)cc12` (stereo not given in full), the growth was 47.2% (inactive).

Turning to `O=C1/C(=C/c2ccc(Cl)cc2)SC(=S)N1CCc1ccc(O)cc1`, the growth is 99.3% (inactive).

Take `CC(=O)OC[C@H]1O[C@H](OC(C)=O)[C@H](NC(=O)/C=C/CCl)[C@@H](OC(C)=O)[C@@H]1OC(C)=O`: the growth is 84.5% (inactive).

For `COc1ccc(-c2nc3ccc(-c4nc5ccc(N6CCN(c7ccc(F)cc7)CC6)cc5[nH]4)cc3[nH]2)cc1OC`, the growth is 88.5% (inactive).

In the case of `COc1cc2c(cc1O)CC[C@@H]1[C@@H]2CC[C@]2(C)[C@@H](NCCN(C)C)CC[C@@H]12`, the growth is -91.6% (active).

Take `CCN(CC)c1ccc2c(c1)Oc1nc(N)c(C#N)c(N)c1C2Sc1ccc(SC)cc1` (stereo not given): the growth was -15.1% (active).

In the case of `COc1ccc(-c2nc3ccc(-c4nc5ccc(N6CCN(C)CC6)cc5[nH]4)cc3[nH]2)cc1OC`, the growth is 96.5% (inactive).

In the case of `Cc1ccc(O)c(N2C(=NCc3ccco3)NS(=O)(=O)c3cnccc32)c1`, the growth is 114% (inactive).

The record behind these values is PubChem BioAssay (NCI).
